Only some compounds are listed: those with a hit (about 2.4% of all), similar ones and a draw of the others.
GLP-1R agonist: qHTS of GLP-1 Receptor Agonists | Potency, µM (titrated, usually from 45.6 µM), for inactives: at the top dose activation, usual class: activators | actives 0.007% (n = 380,000) | Glucagon-like peptide 1 receptor (Homo sapiens), P43220 | HEK293 GLP-1R CRE-luciferase, luminescence, 4-6 h; cells express a hypersensitive GLP-1R form; further: potency means the concentration at half of the fitted maximal effect; % of control where 0% means no effect
Target sequence (P43220 whole entry, looked up): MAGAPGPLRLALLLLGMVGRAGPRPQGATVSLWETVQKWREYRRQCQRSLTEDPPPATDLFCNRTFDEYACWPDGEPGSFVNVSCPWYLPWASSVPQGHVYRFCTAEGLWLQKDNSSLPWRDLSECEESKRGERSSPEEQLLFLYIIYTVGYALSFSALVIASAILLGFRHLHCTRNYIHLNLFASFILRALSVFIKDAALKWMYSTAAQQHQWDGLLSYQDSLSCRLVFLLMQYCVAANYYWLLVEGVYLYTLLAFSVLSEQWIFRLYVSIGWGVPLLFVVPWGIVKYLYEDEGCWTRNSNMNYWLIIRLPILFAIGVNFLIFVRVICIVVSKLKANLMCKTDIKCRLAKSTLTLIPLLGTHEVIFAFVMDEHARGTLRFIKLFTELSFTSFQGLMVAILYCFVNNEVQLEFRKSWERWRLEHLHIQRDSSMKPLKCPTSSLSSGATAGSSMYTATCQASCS
GLP-1R inv ag: qHTS of GLP-1 Receptor Inverse Agonists (Inhibition Mode); Potency, µM (top dose mostly 38.3 µM), for the others: at the top dose activity change, negative = inhibition, most hits filed as inhibitors; actives 1.6% (n = 410,000); AID 624417, 2012; HEK293 GLP-1R CRE-luciferase, luminescence, 24 h; GLP-1R form is constitutively active; further: potency means the concentration at half of the fitted maximal effect; on the % scale 0 is the no-effect control and ±100 the full control effect; nearly all actives have a fitted effect of over 55% in size
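Assay principle: reduced luminescence from a cAMP-responsive reporter in HEK293 cells co-expressing a constitutively active GLP-1R. Conditions: 24 hr compound incubation, 37 deg C, 5% CO2.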
HEK293 tox: qHTS of GLP-1 Receptor Inverse Agonists: Cytotox Screen; AID 624418, 2012; Potency, µM (titrated, usually from 38.3 µM), inactives show at the top dose activity change, negative = inhibition, usual class: inhibitors; actives 0.13% (n = 410,000); HEK293 cAMP-luciferase reporter cells, luminescence, 24 h;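 further: loss of luciferase light is scored as toxicity; potency means the concentration at half of the fitted maximal effect; on the % scale 0 is the no-effect control and ±100 the full control effect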
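Luminescence readout: signal drop marks cytotoxicity. Plated cells grew 12 h at 37 °C, 5% CO2, received 23 nL compound for 24 h, then got luciferase reagent, read after 12 min at RT.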
TRHR enhancer: qHTS for Small Molecule Agonists and Allosteric Enhancers of Human TRH Receptor: Primary Screen for Enhancers; TRHR cells, fluo-8 calcium fluorescence, EC20 TRH enhancement; actives 0.66% (n = 360,000); enhancement, % at 2 µM; AID 493056, 2011; Thyrotropin-releasing hormone receptor (Homo sapiens), P34981; in the data active means enhancement above about 30%; further: 0% is about no effect
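Enhancer read-out: after compound pinning and an initial kinetic agonist-mode read, an EC20 of TRH (10 nM final) was injected and fluo-8 calcium signal (Ex 480/Em 530) followed at 1 s/cycle for 100 cycles in TRHR-expressing cells.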
TRHR agonist: qHTS for Small Molecule Agonists and Allosteric Enhancers of Human TRH Receptor: Primary Screen for Agonists; Thyrotropin-releasing hormone receptor (Homo sapiens), P34981; actives 0.18% (n = 360,000); AID 493084, 2011; activation, % at 2 µM; TRHR cells, calcium flux fluo-8, FDSS agonist mode; in the data active means activation above about 30%; further: 0% is about no effect
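In this calcium-flux screen, cells bearing human TRHR are dye-loaded with fluo-8, baselined for 10 cycles, then exposed to library compounds; positive kinetic calcium responses during the agonist phase mark hits, with TRH as control.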
PTHR1 agonist: qHTS for PTHR1 Agonists: Primary Screen; Parathyroid hormone/parathyroid hormone-related peptide receptor (Homo sapiens), Q03431; HEK293 GP2 PTHR1 cells, GloSensor cAMP luminescence, 1 h; Potency, µM (top dose mostly 115 µM), for the others: at the top dose activation, actives largely listed as activators; actives 0.075% (n = 410,000); further: potency means the concentration at half of the fitted maximal effect; nearly all actives have a fitted effect of over 55% in size
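HEK-293-derived GP2 cells expressing PTHR1 and a GloSensor cAMP reporter, 3,000/well, plated overnight, given luciferin plus IBMX (each 0.5 mM as added) for 1 h at 37 °C, then compound for 1 h at 37 °C. Luminescence was read after 15 min at room temperature.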
Starred values were filed as active, the others as inactive; [ ] = dose if it differs, or a comment. Unless noted, the call rests on the fitted dose curve; in most records, active means well fitted curve in the direction sought with a large enough effect; inconclusive means small, poorly fitted or top-dose-only effect, or another doubt; inactive means no such curve, though single readings can be large; an effect the other way counts as inactive or inconclusive.

`COc1ccc(NC(=O)CCc2nc(C3=CCN(Cc4cccc(Cl)c4)CC3)no2)cc1OC` gave GLP-1R inv ag 16.5%, HEK293 tox 6.9%, TRHR enhancer -2.1, TRHR agonist -0.4 and PTHR1 agonist -35.9%.
CC12CC(c3ccccc3O1)N(C(=O)c1ccco1)C(=S)N2c1ccc(F)cc1 (stereo unspecified) was read as GLP-1R agonist -6.6%, GLP-1R inv ag 10µM*, HEK293 tox inconclusive, TRHR enhancer -2.7, TRHR agonist 0.6 and PTHR1 agonist inconclusive.
Screening O=C1NC(=S)N(Cc2ccco2)C(=O)/C1=C\c1cccs1 returned TRHR enhancer 50.9* and TRHR agonist 2.1.
C[N+](C)(C)CC1CCCC(C[N+](C)(C)C)C1=O (stereo unspecified) was read as GLP-1R agonist -2.6%, GLP-1R inv ag inconclusive, HEK293 tox inconclusive and PTHR1 agonist -35.1%.
For O=C(Cn1ncc(Cl)c(Cl)c1=O)NCC1CCCCC1 the results were GLP-1R agonist -22.9%, GLP-1R inv ag inconclusive, HEK293 tox 10µM*, TRHR enhancer 3.0, TRHR agonist 0.2 and PTHR1 agonist -25.4%.
Screening Oc1ccc(N=Nc2nc(-c3ccccc3)c(-c3ccccc3)[nH]2)cc1 returned GLP-1R agonist -1.4%, GLP-1R inv ag 5.62µM*, HEK293 tox 10µM*, TRHR enhancer 0.3, TRHR agonist -0.1 and PTHR1 agonist inactive.
For O=C(NN=Cc1ccc(N(CCCl)CCCl)cc1)C(=O)c1c[nH]c2ccccc12 the results were GLP-1R agonist 6.3%, GLP-1R inv ag 5.62µM*, HEK293 tox -2.5% and PTHR1 agonist inactive.
Screening COC(=O)C1=C(c2cccc3c2S(=O)(=O)c2ccccc2-3)C[C@@H]2CC[C@H]1N2C(=O)N1CCc2cc(OC)c(OC)cc2C1 returned GLP-1R agonist 24.7%, GLP-1R inv ag -6.5%, HEK293 tox 0.6%, TRHR enhancer 2.1, TRHR agonist 0.4 and PTHR1 agonist -39.1%.
For CCOC(=O)[C@]12Cc3cc(C)ccc3[C@H]1N(Cc1ccccc1)C(=O)c1cc(F)c(F)cc12 the results were GLP-1R agonist -31.5%, GLP-1R inv ag 11.2µM*, HEK293 tox -26.8% and PTHR1 agonist -49.6%.
O=C(CF)NC(Nc1cccc2cccnc12)C(Cl)(Cl)Cl (stereo unspecified) was read as GLP-1R agonist 2.1%, GLP-1R inv ag 10µM*, HEK293 tox 1.4%, TRHR enhancer 7.6, TRHR agonist 0.4 and PTHR1 agonist inactive.
For CN(C)C1(CNC(=O)c2ccc(NS(=O)(=O)c3ccc(Cl)c(Cl)c3)cc2)CCCCC1 the results were GLP-1R agonist -3.6%, GLP-1R inv ag inconclusive, HEK293 tox -4.7%, TRHR enhancer -3.5, TRHR agonist 0.3 and PTHR1 agonist -11.1%.
For CCOC(=O)C1CCCN(c2ccc([N+](=O)[O-])c3nonc23)C1 (stereo unspecified) the results were GLP-1R agonist inconclusive, GLP-1R inv ag 20.7%, HEK293 tox 10µM*, TRHR enhancer 33.0*, TRHR agonist 247.8* and PTHR1 agonist -22.7%.
For COc1ccc(C2=NS(=O)(=O)N(C)C(C(=O)N3CCC4(CC3)OCCO4)=C2)cc1OC the results were GLP-1R agonist 3.1%, GLP-1R inv ag 37.4%, HEK293 tox -3.1%, TRHR enhancer 4.3, TRHR agonist 0.0 and PTHR1 agonist -20.9%.
For Cc1cccc(Cn2cc(C=O)c3ccccc32)c1 the results were GLP-1R agonist 9.6%, GLP-1R inv ag 3.98µM*, HEK293 tox -6.9%, TRHR enhancer -1.6, TRHR agonist -0.7 and PTHR1 agonist -23.0%.
`Cc1ccc(C(=O)Nc2nc3ccccc3n2CCN2CCCC2)cc1` gave GLP-1R agonist -18.9%, GLP-1R inv ag inconclusive, HEK293 tox inconclusive, TRHR enhancer 13.7, TRHR agonist -0.3 and PTHR1 agonist inactive.
Screening COc1ccc(N=C2S/C(=C\c3ccc(Cl)c([N+](=O)[O-])c3)C(=O)N2CCN(C)C)cc1 returned GLP-1R agonist -4.3%, GLP-1R inv ag inconclusive, HEK293 tox 11.2µM*, TRHR enhancer -6.7, TRHR agonist 0.9 and PTHR1 agonist -92.7%.
Screening COCCCNC(=S)NCCCNc1nc2cc(C)cc(C)c2cc1C#N returned GLP-1R agonist 23.4%, GLP-1R inv ag 11.2µM*, HEK293 tox -2.0%, TRHR enhancer -9.8, TRHR agonist 0.3 and PTHR1 agonist -5.7%.
CCCCCCN1C[C@@H](n2cc(C3CC3)nn2)[C@H](O)C[C@@H]1c1ccc(C)cc1 was read as GLP-1R agonist 0.6%, GLP-1R inv ag 3.98µM*, HEK293 tox inconclusive and PTHR1 agonist inactive.
`NC1=C(Br)C(=O)c2ncccc2C1=O` gave GLP-1R agonist -12.3%, GLP-1R inv ag 3.16µM*, HEK293 tox 3.98µM* and PTHR1 agonist -21.6%.
For FC(F)(F)c1cnc(NNC(=S)Nc2ccccc2Cl)c(Cl)c1 the results were GLP-1R agonist 0.0%, GLP-1R inv ag 5.01µM*, HEK293 tox inconclusive, TRHR enhancer 2.0, TRHR agonist 5.7 and PTHR1 agonist -83.8%.
For CCC(=O)c1ccc2c(c1)N(CCCN(C)C)c1ccccc1S2 the results were GLP-1R agonist 15.6%, GLP-1R inv ag 11.2µM*, HEK293 tox inconclusive and PTHR1 agonist inactive.
Screening CCOC(=O)C1CCCN(S(=O)(=O)c2ccc3c4c(cccc24)C(=O)N3CC)C1 (stereo unspecified) returned GLP-1R agonist 22.2%, GLP-1R inv ag 11.7%, HEK293 tox 136.6%, TRHR enhancer -4.2, TRHR agonist 0.1 and PTHR1 agonist -32.7%.
For CN1C(=O)C(=Cc2ccccc2OCc2ccccc2Cl)C(=O)N(C)C1=O the results were GLP-1R agonist 10.3%, GLP-1R inv ag 10µM*, HEK293 tox -21.6%, TRHR enhancer 10.7, TRHR agonist -0.1 and PTHR1 agonist inactive.
For O=C1CN(O)C(c2ccccc2)=c2cc(Cl)ccc2=N1 the results were GLP-1R agonist -3.8%, GLP-1R inv ag 3.7%, HEK293 tox 1.5%, TRHR enhancer -2.7, TRHR agonist 0.9 and PTHR1 agonist -8.0%.

High-throughput results as filed in PubChem.
